A number with no mark means an inactive call. Inconclusive results are not listed. Entries that show only a call come without a potency. Activity calls are given as the source filed them. Calls follow the shape of the dose curve; as a rule, active = well fitted curve in the direction sought with a large enough effect; inconclusive = small, poorly fitted or top-dose-only effect, or another doubt; inactive = no such curve, though single readings can be large; an effect the other way counts as inactive or inconclusive.
Assays:
[1] = biological target: Glutathione peroxidase 1 (Homo sapiens) (UniProt P07203); assay: Primary qHTS Assay for Inhibitors of Recombinant Selenoprotein Glutathione Peroxidase 1 (GPX1) (AID 1845191); also: nearly all actives have a fitted effect of over 65% in size
Procedure, shortened: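 10 nM GPX1 + cpd, 30 min RT; start w/ 1 mM GSH, 0.5 mM cumene hydroperoxide, 0.5 mM NADPH, 100 nM GR, 0.01% BSA; buffer 50 mM Tris-HCl pH 7.5, 2 mM EDTA, 150 mM NaCl; Fl 340/450, 0 & 15 min.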

[2] = biological target: Phospholipid hydroperoxide glutathione peroxidase GPX4 (Homo sapiens) (UniProt P36969); assay: Primary qHTS Assay for Inhibitors of Recombinant Selenoprotein Glutathione Peroxidase 4 (GPX4) (AID 1845192); also: nearly all actives have a fitted effect of over 65% in size; as to activity change, negative = inhibition: series mostly up to about 50 µM
Procedure, shortened: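 NADPH consumption, followed by fluorescence at 340/450 nm between 0 and 15 min, reports GPX4 activity via coupled glutathione reductase (100 nM). Enzyme 200 nM was pre-exposed to compound 30 min; 0.5 mM cumene hydroperoxide and 1 mM GSH served as substrates.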

[3] = biological target: Luciferin 4-monooxygenase (Photinus pyralis) (UniProt P08659); assay: Primary firefly luciferase (FLuc) qHTS assay for identification of artifact compounds. (AID 1845220); also: nearly all actives have a fitted effect of over 60% in size; also: potency is read from the fitted curve at half-maximal effect; as to activity change, negative = inhibition: series mostly up to about 54 µM
Procedure, shortened: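 Cell-free, 1536-well qHTS. Buffer pH 7.6 with 0.01% Tween-20 and 0.05% BSA; 10 uM D-luciferin, 10 uM ATP; 10 nM P. pyralis luciferase; luminescence after 5 min.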

[4] = Primary fluorescence-based thiol-reactive (MSTI) qHTS assay for identification of artifact compounds. (AID 1845221); also: nearly all actives have a fitted effect of over 65% in size; also: potency is read from the fitted curve at half-maximal effect;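 as to activity change, negative = thiol reactive: series mostly up to about 54 µM; thiol-reactive compounds lower the probe fluorescence signal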
Procedure, shortened: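 Probe: MSTI 4 uM, PBS pH 7.4, 2% DMSO. Incubation 1 h, RT, light-protected. Readout fluorescence 525/598 nm.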

[5] = system: Nanoluciferase (engineered Oplophorus gracilirostris luciferase); assay: Primary Nanoluciferase (NLuc) qHTS assay for identification of artifact compounds. (AID 1845222); also: series mostly up to about 54 µM
Procedure, shortened: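 Compounds are pinned into diluted (1:55) conditioned medium of NLuc-expressing S16 cells and held 15 min at room temperature protected from light. Nano-Glo substrate follows, and luminescence is read 5 min later.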

[6] = Primary redox qHTS assay for identification of artifact compounds. (AID 1845223)
Procedure, shortened: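 Amplex Red (25 uM) and HRP (250 mU/mL) in HBSS, with compounds for 15 min, then 250 uM DTT for 30 min, room temperature, dark. Fluorescence 525/598 nm read; normalized to DMSO and 10 uM DA3003; Hill fit.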

Phospholipid hydroperoxide glutathione peroxidase GPX4 (Homo sapiens), sequence (P36969 whole entry, looked up): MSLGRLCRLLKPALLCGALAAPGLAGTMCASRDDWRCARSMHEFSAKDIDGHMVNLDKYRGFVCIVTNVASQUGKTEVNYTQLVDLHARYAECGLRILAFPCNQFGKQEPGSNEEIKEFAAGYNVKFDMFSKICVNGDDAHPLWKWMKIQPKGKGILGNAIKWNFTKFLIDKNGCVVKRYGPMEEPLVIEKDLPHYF
Glutathione peroxidase 1 (Homo sapiens), sequence (P07203 whole entry, looked up): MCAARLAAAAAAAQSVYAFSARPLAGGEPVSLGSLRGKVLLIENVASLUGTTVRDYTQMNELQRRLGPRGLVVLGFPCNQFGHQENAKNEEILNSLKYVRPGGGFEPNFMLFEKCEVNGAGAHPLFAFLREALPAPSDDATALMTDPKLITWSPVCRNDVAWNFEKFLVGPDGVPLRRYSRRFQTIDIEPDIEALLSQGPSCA

SMILES | Potency [1] | Potency [2] | Potency [3] | Potency [4] | Potency [5] | Potency [6] | activity change, negative = inhibition [3] | activity change, negative = thiol reactive [4] | activity, negative = inhibition [5] | redox activity (% of DA3003) [6]
CC1(C)CN(C(=O)c2ccc(-c3cccc4nc(NC(=O)C5CC5)nn34)cc2)C1 | inactive | inactive | inactive | inactive | inactive | inactive |  |  |  | 
CCC(C)/C=C(C)/C=C/C1=CC2=CC(=O)C3(C)OC(C)(O)C(C(=O)OC)C3C2=CO1 (configuration not stated) | inactive | inactive | inactive | inactive | inactive | inactive |  |  |  | 
Cn1ncc2cc(-c3cnc(N)c(Cl)c3N3CCC4(CCNC4=O)CC3)ccc21 | inactive | inactive | inactive | inactive | inactive | inactive |  |  |  | 
COc1cc2c(Nc3cc(F)c(Cl)c(Cl)c3)ncnc2cc1OCC1CCCN(C)CCC1 | inactive | inactive | inactive | inactive | inactive | inactive |  |  |  | 
C/C=C(\C)C(=O)O[C@H]1C[C@](C)(O)[C@H]2CC=C(C)[C@H]2[C@@H]2OC(=O)[C@H](C)[C@H]21 | inactive | inactive | inactive | inactive | inactive | inactive |  |  |  | 
O=S(=O)(Cc1ccccc1)Nc1ccc(-c2ccc3c(cnn3-c3ccc(F)cc3)c2)c(C(F)(F)F)c1 | inactive | inactive | inactive | inactive | inactive | inactive |  |  |  | 
CC(=O)OC[C@]12[C@H](OC(C)=O)[C@H](OC(=O)c3ccccc3)[C@@H]3[C@@H](OC(C)=O)[C@]1(OC3(C)C)[C@H](C)C[C@H](OC(C)=O)[C@@H]2OC(=O)c1ccccc1 | inactive | inactive | inactive | inactive | inactive | inactive |  |  |  | 
CC(C)c1ccccc1OC(=O)NCCc1ccc2ccccc2c1 | inactive | inactive | inactive | inactive | inactive | inactive |  |  |  | 
COC(=O)c1ccnc(-c2cc(C(=O)Nc3ccc(C4(N)CC4)cc3)ccn2)c1 | inactive | inactive | inactive | inactive | inactive | inactive |  |  |  | 
CCOC(=O)N1CCC(N2CCC[C@@H](NC(=O)c3ccccc3C)C2)CC1 | inactive | inactive | inactive | inactive | inactive | inactive |  |  |  | 
CC(C)NC(=O)N1CC[C@H](N=C2Nc3cc(F)ccc3N(CC(F)F)c3ccc(Cl)cc32)C1 | inactive | inactive |  |  |  |  | 1.25% [at 11.6 µM] | 70.3% [at 11.5 µM] | 1.94% [at 11.6 µM] | 12.5% [at 11.5 µM]
Cc1cccc(C#Cc2cc(F)cc(C#N)c2)n1 | inactive | inactive | inactive | inactive | inactive | inactive |  |  |  | 
CCC(C)C(=O)O[C@H]1[C@@H](OC(=O)c2ccoc2)C[C@](C)(O)[C@]23OC(C)(C)[C@H](C[C@H](OC(=O)c4ccoc4)[C@]12COC(C)=O)[C@H]3OC(C)=O (some centres not stated) | inactive | inactive | inactive | inactive | inactive | inactive |  |  |  | 
CC12CCC3C1C(c1c(cc(O)c(C(=O)c4ccccc4)c1O)O2)C3(C)C (configuration not stated) | inactive | inactive | inactive | inactive | inactive | inactive |  |  |  | 
CC(C)(C)[C@H](NC(=O)c1ccc(N)c(Cl)c1)C(=O)N1CCC[C@H]1C(=O)N[C@H](C#N)CC(=O)O | inactive | inactive | inactive | inactive | inactive | inactive |  |  |  | 
C/C=C(/C=C(C)/C=C/C=C/C=C(\C)C(=O)C12OC1C(O)(CCO)NC2=O)C(=O)OC (configuration not stated) | inactive | inactive | inactive | inactive | inactive | inactive |  |  |  | 
Cc1nc(N2CCN(C(=O)c3ccco3)CC2)c2c3c(sc2n1)CCCC3 | inactive | inactive | inactive | inactive | inactive | inactive |  |  |  | 
OC1(CN2CCC(COc3noc4cccc(O[C@@H]5CCOC5)c34)CC2)CCOCC1 | inactive | inactive | inactive | inactive | inactive | inactive |  |  |  | 
COc1cc(O)cc(/C=C/c2cccc(O)c2)c1 | inactive | inactive | 10.7 µM (active) | 18.9 µM (active) | inactive | inactive |  |  |  | 
CC1(C)C2CCC(CO[C@@H]3O[C@H](CO[C@@H]4OC[C@](O)(CO)[C@H]4O)[C@@H](O)[C@H](O)[C@H]3O)C1C2 (some centres not stated) | inactive | inactive | inactive | inactive | inactive | inactive |  |  |  | 
Cc1ccnn1-c1ccc(C(=O)N2CCN(S(=O)(=O)c3ccc(Cl)c(C(F)(F)F)c3)CC2)cc1 | inactive | inactive | inactive | inactive | inactive | inactive |  |  |  | 
O=C(Nc1cc(C(F)(F)F)cc(C(F)(F)F)c1)c1cnc(Cl)nc1C(F)(F)F | inactive | inactive | inactive | inactive | inactive | inactive |  |  |  | 

Source: PubChem BioAssay (NCATS)
